In PubChem BioAssay:
Records with an inconclusive call do not appear. Activity calls are given as the source filed them.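 Rule for the calls, unless noted: active = viability loss from added drug above about 55%, and viability with drug at most 40%, in both replicates (limit read from the data, passing the limit was not always enough); inconclusive = both conditions met in only one replicate; inactive = neither replicate meets both conditions.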

How the values were obtained:
[1] = Her2 expression decrease, cell viability multiplex – SKBR3 breast tumor cells, AlphaScreen, ATP viability, primary screen (AID 461;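 active = Her2 level under about 52% in both replicate screens, with viability over 70% of control, limit read from the data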;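 for Her2 level: lower value means less Her2 protein in the cells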;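 for viability: percent of carrier control wells set as 100% viability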); settings: SKBR3 Her2 protein level, 18-24 h, measured here: SKBR3 viability, ATP luminescence, at 10 µM
[2] = target: Receptor tyrosine-protein kinase erbB-2 (Homo sapiens) (UniProt P04626); experiment: as above; settings: 18-24 h, at 10 µM, stronger effect = lower value
[3] = reduced viability of SK-BR-3 breast cancer cells – cell-based, 24 h, human, pilot screen (AID 572;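 active = viability at or below 10% of carrier control in both of two separate runs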;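 note: compound exposure lasted between 18 and 24 h rather than exactly 24 h; 100% = carrier-treated control wells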); settings: SK-BR-3 viability, CellTiter-Glo luminescence, at 10 µM, stronger effect = lower value
[4] = HUVEC growth inhibition – cell-based, human, primary screen (AID 575;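 active = viability at or below 30% in both replicate assays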;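 note: 100% = median of untreated cell wells with 0.1% DMSO on each plate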); settings: HUVEC proliferation, CellTiter-Glo luminescence, 72 h; at 10 µM; stronger effect = lower value
[5] = H69AR cell proliferation blockers – human, duplicate replicates, primary screen (AID 580;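 active = viability at or under a set limit in both replicates, limit being median viability minus 3 SD, cut at about 48% in these data, passing the limit was not always enough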;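 note: 100% = mean luminescence of untreated wells and 0% = no signal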); settings: H69AR lung tumor cells viability, ATP luminescence, 72 h; at 10 µM; stronger effect = lower value
[6] = MRP1 drug-resistance reversers in H69AR cells – cell-based, doxorubicin co-treatment, pilot screen (AID 601); settings: CellTiter-Glo, 72 h, at 10 µM; for differential viability (reversal): stronger effect = higher value
[7] = yeast transport mutant growth inhibition pilot in 384-well plates, post-Golgi transport modulator project (AID 636; in the data active = inhibition above about 31%); settings: absorbance 615 nm, about 18 h, stronger effect = higher value
[8] = growth suppression of yeast trafficking mutant, preliminary HTS, modulators of trafficking downstream of Golgi apparatus project, 1536-format plate, OD 615 nm (AID 637; in the data active = inhibition above about 30%); settings: yeast transport mutant growth, absorbance 615 nm, 18 h; stronger effect = higher value
[9] = S. cerevisiae growth inhibition in permissive medium (OD615), pilot counter-assay for S. cerevisiae lifespan shortening project, permissive growth control (AID 705;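 active = growth inhibition above 25% in both replicates, a cutoff set 3 SD above the mean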); settings: OD615, 24 h, at 10 µM, stronger effect = higher value
[10] = S. cerevisiae growth inhibition in restrictive medium, OD615, pilot screen, restrictive growth control, yeast lifespan reduction project (AID 706;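 active = growth inhibition above a set limit, 3 SD over mean compound inhibition, in both replicates, cut at about 43% in these data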;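 note: modified DeaD lifespan yeast strain shifted to restrictive glucose medium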); settings: OD615, 48 h, at 10 µM, stronger effect = higher value
[11] = doxorubicin toxicity protection in MRP-1 cells – H69AR cells, CellTiter-Glo, duplicate, MRP-1 activator project, pilot screen (AID 807;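 active = viability increase at or above a cutoff of the median across tested compounds plus 3 SD, cut at about 8.5% in these data, passing the limit was not always enough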;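 note: compound pretreatment 18-22 h then 72 h combined with doxorubicin; 0% = doxorubicin alone and 100% = vehicle without doxorubicin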); settings: H69AR viability with doxorubicin, CellTiter-Glo luminescence; at 10 µM; stronger effect = higher value
[12] = viability of HCT116 without oncogenic beta-catenin – human colon tumor cells, pilot screen (AID 823;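 active = cell viability at or below a set limit in both duplicate runs, the limit being the all-compound median minus 4 SD, cut at about 23% in these data, passing the limit was not always enough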;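 note: 0% = wells killed by 20 µM Hyamine and 100% = untreated DMSO cell wells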); settings: HCT116 beta-catenin knockout viability, CellTiter-Glo, 60 h; at 10 µM; stronger effect = lower value
[13] = viability of PTEN-null HCT116 cells – cell-based, HCT116 clonal line, CellTiter-Glo, pilot screen (AID 824;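 active = viability at or below 27.92% in each of two runs, the all-compound median minus 4 SD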;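 note: 0% = 20 µM Hyamine control and 100% = vehicle cell control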); settings: HCT116 PTEN-deleted viability, 60 h, at 10 µM, stronger effect = lower value
[14] = RAM pathway blockade in budding yeast – dse1pr::URA3 reporter, 5-FOA selection, pilot screen (AID 869;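 active = inhibition over a set limit, the all-compound mean plus 3 SD, in both replicate runs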;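 note: 0% = DMSO wells with no growth and 100% = 10 µM 1-NA-PP1 with full growth; RAM network block rescues cells from 5-FOA so hits raise OD615 growth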); settings: S. cerevisiae dse1pr::URA3 5-FOA growth, OD615, 2 d; at 10 µM; stronger effect = higher value; strain carries analog-sensitive mutant Cbk1 kinase
[15] = RAM signaling pathway blockade in yeast – S. cerevisiae, Pdr1DBD-CYC8 efflux-inhibited sensitized strain, primary screen (AID 1298;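 active = RAM network inhibition above 8.4% in each of two replicates, 3 SD over the compound average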;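 note: 0% = DMSO untreated cells without growth and 100% = 10 µM 1-NA-PP1 full growth; higher means more yeast growth rescued from 5-FOA killing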); settings: S. cerevisiae cbk1-as DSE1-URA3 strain, 5-FOA growth OD615, 2 d; at 50 µM; stronger effect = higher value
[16] = H69AR cells + 2 uM doxorubicin, measured here: viability with 2 uM doxorubicin, stronger effect = lower value
[17] = H69AR cells, compound alone cytotoxicity

Receptor tyrosine-protein kinase erbB-2 (Homo sapiens), sequence (P04626 whole entry, looked up): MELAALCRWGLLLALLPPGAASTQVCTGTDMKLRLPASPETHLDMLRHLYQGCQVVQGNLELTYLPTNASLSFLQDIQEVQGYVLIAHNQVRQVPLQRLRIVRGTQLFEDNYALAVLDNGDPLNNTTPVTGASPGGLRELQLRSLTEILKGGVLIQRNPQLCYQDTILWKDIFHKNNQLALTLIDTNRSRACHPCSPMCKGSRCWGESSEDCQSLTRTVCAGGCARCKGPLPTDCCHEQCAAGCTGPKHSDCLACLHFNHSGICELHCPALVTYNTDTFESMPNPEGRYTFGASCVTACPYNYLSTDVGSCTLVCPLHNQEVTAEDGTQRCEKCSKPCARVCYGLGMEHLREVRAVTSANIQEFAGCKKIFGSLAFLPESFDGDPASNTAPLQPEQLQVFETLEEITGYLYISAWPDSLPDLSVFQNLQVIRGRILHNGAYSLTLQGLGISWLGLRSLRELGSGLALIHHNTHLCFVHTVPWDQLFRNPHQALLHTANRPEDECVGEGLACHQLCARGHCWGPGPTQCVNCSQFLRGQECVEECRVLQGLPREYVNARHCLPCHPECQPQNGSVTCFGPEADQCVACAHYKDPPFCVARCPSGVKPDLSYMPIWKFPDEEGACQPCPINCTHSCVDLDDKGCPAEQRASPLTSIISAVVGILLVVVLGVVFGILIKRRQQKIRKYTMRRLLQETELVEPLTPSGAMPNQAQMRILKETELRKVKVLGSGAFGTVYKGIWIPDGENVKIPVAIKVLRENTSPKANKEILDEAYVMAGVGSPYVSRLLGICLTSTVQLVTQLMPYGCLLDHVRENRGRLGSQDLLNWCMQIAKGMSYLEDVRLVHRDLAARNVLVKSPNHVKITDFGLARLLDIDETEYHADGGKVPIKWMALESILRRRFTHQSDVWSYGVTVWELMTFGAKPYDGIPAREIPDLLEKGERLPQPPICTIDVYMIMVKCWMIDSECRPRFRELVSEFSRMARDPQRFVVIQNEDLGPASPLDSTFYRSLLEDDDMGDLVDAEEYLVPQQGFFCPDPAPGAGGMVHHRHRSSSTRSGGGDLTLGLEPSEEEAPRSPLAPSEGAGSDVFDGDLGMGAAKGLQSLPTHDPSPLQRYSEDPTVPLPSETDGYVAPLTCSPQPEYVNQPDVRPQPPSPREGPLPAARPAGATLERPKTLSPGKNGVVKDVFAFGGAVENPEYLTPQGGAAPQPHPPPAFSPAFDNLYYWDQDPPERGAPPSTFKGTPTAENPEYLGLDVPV

| SMILES | viability [1] | Her2 level [2] | viability [3] | viability [4] | viability [5] | differential viability (reversal) ([6]; H69AR cells + 2 uM doxorubicin) | viability [6, 16] | viability [6, 17] | inhibition [7] | inhibition [8] | growth inhibition [9] | growth inhibition [10] | viability increase [11] | viability [12] | viability [13] | inhibition [14] | RAM network inhibition [15] |
| --- | --- | --- | --- | --- | --- | --- | --- | --- | --- | --- | --- | --- | --- | --- | --- | --- | --- |
| Cc1cccc(Cn2c(SCCN3CCCCC3)nc3c2c(=O)[nH]c(=O)n3C)c1 | 75% | 96.5% (inactive) | 75% (inactive) | 75.6% (inactive) | 73.7% (inactive) | -6.01% (inactive) | 79.8% | 73.7% | -1.73% (inactive) | 5.5% (inactive) | -16.1% (inactive) | -11.3% (inactive) | -2.89% (inactive) | 92.4% (inactive) | 83.1% (inactive) | 2.78% (inactive) | 0.26% (inactive) |
| COCCCNC(=O)Cn1cc2c(n1)CCC(C)C2 (stereo not drawn) | 112% | 100% (inactive) | 112% (inactive) | 90.5% (inactive) | 90.1% (inactive) | -1.69% (inactive) | 91.8% | 90.1% | 0% (inactive) | 0.17% (inactive) | -1.62% (inactive) | 5.27% (inactive) | 0.05% (inactive) | 104% (inactive) | 102% (inactive) | 1.82% (inactive) | -0.72% (inactive) |
| Cc1ccc(-c2noc(COc3ccccc3C)n2)cc1 | 72.5% | 92% (inactive) | 72.5% (inactive) | 102% (inactive) | 96.9% (inactive) | 10.6% (inactive) | 86.3% | 96.9% | -1.2% (inactive) | 1.61% (inactive) | -13.7% (inactive) | -16.5% (inactive) | 3.84% (inactive) | 93% (inactive) | 103% (inactive) | 0.065% (inactive) | 0% (inactive) |
| Cc1cc(C)cc(NC(=O)CSc2nnc(Cc3cccn3C)n2-c2ccc(F)cc2)c1 | 87% | 84% (inactive) | 87% (inactive) | 63.1% (inactive) | 86.6% (inactive) | 14% (inactive) | 72.6% | 86.6% | -1.2% (inactive) | -11.5% (inactive) | 3.92% (inactive) | 14.7% (inactive) | -4.83% (inactive) | 74.6% (inactive) | 71.6% (inactive) | 3.69% (inactive) | 7.38% (inactive) |
| COC(=O)c1ccccc1NC1c2ccccc2C(=O)N1c1cccnc1 (stereo not drawn) | 95% | 109% (inactive) | 95% (inactive) | 86.9% (inactive) | 84.7% (inactive) | -0.77% (inactive) | 85.4% | 84.7% | 1.07% (inactive) | 0.33% (inactive) | -16.1% (inactive) | 3.47% (inactive) | -0.86% (inactive) | 94.4% (inactive) | 89.8% (inactive) | -1.07% (inactive) | 4.8% (inactive) |
| O=C(Nc1ccncc1)C1CCCN(S(=O)(=O)c2cccc3cccnc23)C1 (stereo not drawn) | 84.5% | 104% (inactive) | 84.5% (inactive) | 63% (inactive) | 17.4% (active) | -58.8% (inactive) | 76.2% | 17.4% | -7.07% (inactive) | 3.33% (inactive) | -10.3% (inactive) | -4.11% (inactive) | -6.31% (inactive) | 19.9% (active) | 23.8% (active) | 1.59% (inactive) | 2.56% (inactive) |
| Cn1c(=O)c2c(nc(SCCCC#N)n2Cc2c(F)cccc2Cl)n(C)c1=O | 102% | 108% (inactive) | 102% (inactive) | 91.8% (inactive) | 77.3% (inactive) | 61.3% (active) | 15.9% | 77.3% | -1.33% (inactive) | 1.17% (inactive) | -13.5% (inactive) | 5.36% (inactive) | -4.16% (inactive) | 89.2% (inactive) | 86.1% (inactive) | 3.15% (inactive) | 4.98% (inactive) |
| CC1=C(C(=O)N2CCCCC2)C(c2cccs2)C2=C(CCCC2=O)N1 (stereo not drawn) | 100% | 174% (inactive) | 100% (inactive) | 96.7% (inactive) | 92.8% (inactive) | 1.19% (inactive) | 91.7% | 92.8% | 0.13% (inactive) | -5.67% (inactive) | -7.14% (inactive) | -3.55% (inactive) | -0.74% (inactive) | 98.1% (inactive) | 87% (inactive) | 1.4% (inactive) | -0.77% (inactive) |
| CC(NC(=O)c1cc2c(=O)n(C)c3ccccc3c2n1C)c1ccc2c(c1)OCCO2 (stereo not drawn) | 94.5% | 84% (inactive) | 94.5% (inactive) | 77% (inactive) | 42.7% (active) | -20.9% (inactive) | 63.6% | 42.7% | -2.18% (inactive) | 1.33% (inactive) | -5.51% (inactive) | -1.51% (inactive) | -4.19% (inactive) | 65.6% (inactive) | 58.2% (inactive) | 0.645% (inactive) | 3.77% (inactive) |
